Among the data in PubChem BioAssay are composite z-score values, retold here.

In the assay the target is Dickkopf-related protein 1 (Homo sapiens) (UniProt O94907). The assay is described as follows: small molecules binding DKK1 protein – biochemical, small-molecule microarray, 635 nm fluorescence scan, primary screen (AID 1106).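 Also: score merges emission near 667 nm with signal to noise over three replicate slides.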 As to conditions: higher = more signal.
Chain of Dickkopf-related protein 1 (Homo sapiens) (O94907 whole entry, looked up): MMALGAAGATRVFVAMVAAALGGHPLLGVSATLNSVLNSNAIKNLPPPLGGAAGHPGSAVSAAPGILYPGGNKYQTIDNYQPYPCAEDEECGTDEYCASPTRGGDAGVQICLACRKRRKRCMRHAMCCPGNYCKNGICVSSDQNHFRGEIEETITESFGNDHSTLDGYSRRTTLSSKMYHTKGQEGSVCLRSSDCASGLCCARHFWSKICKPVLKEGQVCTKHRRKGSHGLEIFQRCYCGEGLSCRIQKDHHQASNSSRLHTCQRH
Regarding `CC(C)CN1CCc2nc(-c3ccccc3)c3c(c2C1)CO[C@@H](C)C3`, the composite z-score came out at 0.512.
As for `COCC#Cc1ccc([C@@H]2N[C@H](C(=O)O)CC[C@H]2C)cc1`, the figure is 0.302; as for `C[C@@H](c1ccccc1)N1C(=O)[C@H]2[C@H]3[C@H](O)[C@H](O)CC(=NOC[C@@H](O)COCc4ccco4)[C@H]3CC[C@H]2C1=O`, 1.59.
As for `CCOC(=O)[C@H](CC(C)C)NC(=O)CCC1CC(OC(=O)NCc2ccc3c(c2)OCO3)CC2(CCCC(COC(=O)NCCc3ccc(Cl)cc3)O2)O1` (some centres undefined), the figure is 0.96; as for `C#CCCCON=C1C[C@@H](O)[C@@H](O)[C@@H]2[C@@H]3C(=O)N(C4CCCCC4)C(=O)[C@@H]3CC[C@@H]12`, 0.692; as for `CC(C)=CCCC(C)=CCON=C1C[C@@H](O)[C@@H](O)[C@@H]2[C@@H]3C(=O)N(c4cccc(Oc5ccccc5)c4)C(=O)[C@@H]3CC[C@H]12`, 0.419.
Regarding `COc1ccc(O[C@H]2C=C[C@@H](C#Cc3ccccc3)O[C@@H]2CO)cc1`, the composite z-score is 0.377.
For `CCCNC(=O)OC[C@H]1O[C@H](CCON=C[C@@H](NS(=O)(=O)c2ccc(C)cc2)[C@H](C)C=CCC(=O)OC)C=C[C@@H]1Oc1ccc(OC)cc1`, the composite z-score was -0.0968.
The compound `COC(=O)[C@H](C)NC(=O)CCC1CC(OC(=O)NCc2cccc3ccccc23)CC2(CCCC(COC(=O)NCCCN3CCCC3=O)O2)O1` (some centres undefined) came in with a composite z-score of 0.77.
`COC(=O)[C@H](C)NC(=O)CCC1CC(OC(=O)NCCc2ccc(F)cc2)CC2(CCCC(COC(=O)NCC3CCCCC3)O2)O1` (some centres undefined) displayed a composite z-score of 0.678.
Regarding `COC(=O)[C@H](C)NC(=O)CCC1CC(OC(=O)NCc2ccc3c(c2)OCO3)CC2(CCCC(COC(=O)NCCc3ccc(Cl)cc3)O2)O1` (some centres undefined), the composite z-score turned out to be 1.87.
Under `COc1ccc(COC(=O)NN=C2C[C@@H](O)[C@@H](O)[C@@H]3[C@@H]4C(=O)N([C@@H](C)c5ccccc5)C(=O)[C@@H]4CC[C@@H]23)cc1` stands 0.244.
With `COc1ccc(O[C@H]2C=C[C@@H](c3ccccc3)O[C@@H]2COC(=O)CCC(C)=NOC[C@@H](O)COCc2ccco2)cc1`, the composite z-score was -1.99.
Under `CCN1C(=O)[C@H]2[C@H]3[C@H](O)[C@H](O)CC(=NOCC(C)C)[C@H]3CC[C@H]2C1=O` stands 0.817; under `CC(=O)OC[C@H]1O[C@H](C#CCC2CCCCC2)C=C[C@@H]1OC(C)=O`, 0.668.
`CCN1C(=O)[C@H]2[C@H]3[C@H](O)[C@H](O)CC(=NOC[C@@H](O)[C@H]4O[C@@H]5OC(C)(C)O[C@@H]5[C@H]4O)[C@@H]3CC[C@H]2C1=O`: the composite z-score worked out at 0.284.
As for `C[C@@H]1CC[C@@H](C(=O)O)N[C@H]1c1cccc(N2CCOCC2)c1`, the figure is 0.109; as for `CCOC(=O)NN=C1C[C@@H](O)[C@@H](O)[C@@H]2[C@@H]3C(=O)N(c4ccc(F)cc4F)C(=O)[C@@H]3CC[C@H]12`, 0.871; as for `CCC1=NOC(CCC2CC(OC(=O)NCc3cccc4c3OCO4)CC3(CCCC(COC(=O)NCCc4ccc(Cl)cc4)O3)O2)C1` (centres undefined), 0.119.
Under `CCOC(=O)CCN1C(=O)[C@H]2[C@H]3[C@H](O)[C@H](O)CC(=NO[C@@H]4O[C@H](CO)[C@@H](O)[C@H](O)[C@H]4O)[C@@H]3CC[C@H]2C1=O` stands 1.27; under `CCOC(=O)[C@H](CC(C)C)NC(=O)CCC1CC(OC(=O)NCc2ccc3c(c2)OCO3)CC2(CCCC(COC(=O)NCc3ccccc3)O2)O1` (some centres undefined), 0.425.
`CC(C)C(=O)N[C@H]1CCCN1C(=O)C=Cc1ccccc1`: the composite z-score was determined as 0.634.
Under `COC(=O)[C@H](C)NC(=O)CCC1CC(OC(=O)NCc2cccc3ccccc23)CC2(CCCC(COC(=O)NCc3ccccc3)O2)O1` (some centres undefined) stands 0.667; under `CCOC(=O)[C@H](CC(C)C)NC(=O)CCC1CC(OC(=O)NCCc2ccc(F)cc2)CC2(CCCC(COC(=O)NCc3cccc4ccccc34)O2)O1` (some centres undefined), 0.678.
Under `COC(=O)CC=C[C@@H](C)[C@@H](C=NOC(C)CN1CCCCc2nc(C)c(C)cc21)OC` (some centres undefined) stands 1.33.
On to `CCN1C(=O)[C@H]2[C@H]3[C@H](O)[C@H](O)CC(=NOC[C@@H](O)COCc4ccco4)[C@H]3CC[C@H]2C1=O`, for which the composite z-score worked out at 1.39.
`COCCNC(=O)OCC1CCCC2(CC(OC(=O)NCc3cccc4ccccc34)CC(CCC(=O)N[C@@H](C)C(=O)OC)O2)O1` (some centres undefined) showed a composite z-score of 0.735.
As for `CC(=O)OC[C@H]1O[C@@H](ON=C(C)CCN2CCCCc3nc(C)c(C)cc32)[C@H](OC(C)=O)[C@@H](OC(C)=O)[C@@H]1OC(C)=O`, the figure is 1.39; as for `O=C1C=C[C@@H](O)[C@@H]2[C@@H]3C(=O)N(c4cccc(Oc5ccccc5)c4)C(=O)[C@@H]3CC[C@@H]12`, 0.503.
